From PubChem BioAssay (Tox21)
Unmarked numbers belong to inactive results. Activity calls are given as the source filed them. Calls come from the whole dose curve; as a rule, active = well fitted curve in the direction sought with a large enough effect in the repeat runs; inconclusive = weak or mixed curves; inactive = flat fitted curve, though single readings scatter.

Experiment: qHTS assay to test for compound auto fluorescence at 460 nm (blue) in HEK293 cells (AID 720678)
Settings: blue autofluorescence 405/460 nm; series mostly up to 91.3 µM; fluorescence, % of triamterene: at the top concentration
Text: National Center for Advancing Translational Sciences [NCATS]
NIH Chemical Genomics Center [NCGC]
U.S. Environmental Protection Agency [EPA]
National Institutes of Environmental Health Sciences [NIEHS]
National Toxicology Program [NTP]
U.S. Food and Drug Administration [FDA]
Compound auto fluorescence often interferes with screening of the compound library against various biological targets and signaling pathways. Some of these compounds may have fluorophoric properties. Such properties may interfere with the assay outputs resulting in false positives and/or negatives. To decrease such complications and ensure the compound activities are relevant in terms of biological response, the Tox21 10K compound library was screened for auto fluorescence.
From the fluorophores used as reporter signals in our screening assays, the auto fluorescence equivalencies of compounds against three fluorophores have been evaluated: Triamterene, Fluorescein and Rose Bengal sodium for blue, green and red fluorescence, respectively. The fluorescence intensities were measured using Excitation/Emission wavelengths at 405/460nm, 485/535nm and 540/590nm for blue, green and red labels, respectively. This assay includes the blue fluorescence data.
Tox21 Assay Protocol Summary:
2,000 HEK293 cells in 5 uL of culture medium containing 10% dialyzed FBS per well were dispensed into black wall/clear bottom 1536-well plates using a Multidrop Combi Dispenser (Thermo Scientific). The assay plates were incubated for 4-5 hr at 37C to allow cell attachment to the well bottom, followed by the transfer of 23 nL compound or DMSO vehicle by a pintool work station (Kalypsys, San Diego, CA). After the assay plates were incubated overnight at 37C and 5% CO2, fluorescence intensities in the assay plates were measured by an Envision (PerkinElmer, Shelton, CT) plate reader using three labels for measuring blue, green and red fluorescence at […] 460, 535 and 590nm respectively.
% is set by controls: 0 for no effect and ±100 for the full control effect; potency is the fitted concentration of half-maximal effect; tags give direction and shape of the fitted curve or compound fluorescence and quenching.

SMILES	fluorescence, % of triamterene	Potency
Clc1ccc(CO/N=C(\Cn2ccnc2)c2ccc(Cl)cc2Cl)c(Cl)c1	0.0721% [at 46 µM]	–
O=c1oc2ccccc2c(O)c1Cc1c(O)c2ccccc2oc1=O	0.108% [at 18.6 µM]	–
N#CCCC(Br)(C#N)CBr (stereo not given)	0.384%	–
CC(C)(C)c1cc([N+](=O)[O-])cc(C(C)(C)C)c1O	-0.344%	–
Nc1ccc(Sc2ccc(N)cc2)cc1	-0.365%	–
O=C(NC(=O)c1c(F)cccc1F)Nc1cc(Cl)c(OC(F)(F)C(F)F)c(Cl)c1	-0.176%	–
CC(C)CC(C)N (stereo not given)	0.0042%	–
CC(=O)/C=C/c1ccc2c(c1)OCO2	0.919%	–
CCCCCCCCc1ccc(O)cc1	0.255%	–
CCOP(=S)(OCC)OC(Cl)C(Cl)(Cl)Cl (stereo not given)	0.0208%	–
O=c1[nH]c2ccccc2n1C1CCN(CCCC(c2ccc(F)cc2)c2ccc(F)cc2)CC1	–	inactive
C[C@H]1O[C@@H](O[C@H]2[C@@H](O)C[C@H](O[C@H]3[C@@H](O)C[C@H](O[C@H]4CC[C@@]5(C)[C@H](CC[C@@H]6[C@@H]5CC[C@]5(C)[C@@H](C7=CC(=O)OC7)CC[C@]65O)C4)O[C@@H]3C)O[C@@H]2C)C[C@H](O)[C@@H]1O	–	inactive
CC(C)CCCCCCCOP(=O)(Oc1ccccc1)Oc1ccccc1	-0.0446%	–
BrCBr	0.0831% [at 95.7 µM]	–
Oc1c(Br)c(Br)c(Br)c(Br)c1Br	-0.0049%	–
N#C/C=C/C#N	0.143% [at 95.7 µM]	–
CCCN(CCC)CCc1c[nH]c2ccccc12	-0.0057%	–
CCOCn1c(-c2ccc(Cl)cc2)c(C#N)c(Br)c1C(F)(F)F	-0.162%	–
[Hg+2].[I-].[I-]	0.251%	–
CCN	0.268%	–

SMILES	fluorescence, % of triamterene	Potency
C[C@@H]1O[C@@H](O[C@@H]2C=C3CC[C@@H]4[C@H](CC[C@]5(C)[C@@H](c6ccc(=O)oc6)CC[C@]45O)[C@@]3(C)CC2)[C@H](O)[C@H](O)[C@H]1O	0.167% [at 18.6 µM]	–
CC(C)CC(C)Nc1ccc(Nc2ccccc2)cc1 (stereo not given)	0.618%	–
CC(C)C1CCC(Cc2ccc(Cl)cc2)C1(O)Cn1cncn1 (stereo not given)	0.0368%	–
CN(C)CCc1c[nH]c2cccc(O)c12	1.43%	–
Oc1ccc(C2(c3ccc(O)cc3)CCCCC2)cc1	0.0024%	–
CN(C)CCc1c[nH]c2ccc(O)cc12	-0.0088%	–
ClC(Cl)=C(Cl)Cl	-0.0227%	–
CCCCCCCCCCCCCCCC[N+](C)(C)C	–	inactive
ClCc1ccc(Cl)cc1Cl	-0.0388%	–
ClC1=C(Cl)[C@]2(Cl)[C@@H]3[C@@H]4C[C@@H]([C@H]5O[C@@H]45)[C@@H]3[C@@]1(Cl)C2(Cl)Cl	-0.251%	–
N#CC(Cl)Cl	-0.143%	–
CCCOCC(=Nc1ccc(Cl)cc1C(F)(F)F)n1ccnc1	-0.0795%	–
O=S(=O)(c1ccc(Cl)cc1)c1ccc(Cl)cc1	-0.447% [at 95.7 µM]	–
BrC(Br)C(Br)(Br)Br	-0.134%	–
O=C1NCN(c2ccccc2)C12CCN(CC1COc3ccccc3O1)CC2 (stereo not given)	-0.0077% [at 46 µM]	–
COP(=S)(OC)Oc1cc(Cl)c(Br)cc1Cl	-0.0347%	–
N#CSCSC#N	–	inactive
c1ccc2cc3c(cc2c1)-c1cccc2cccc-3c12	–	3.55 µM [fluorescent] (active)
Cc1cc(C)c(C2=C(OC(=O)CC(C)(C)C)C3(CCCC3)OC2=O)c(C)c1	0.0964% [at 95.7 µM]	–
COc1ccc(OC)c(CC(C)N)c1 (stereo not given)	-0.0476% [at 95.7 µM]	–
